STK33 inh – inhibitors of human STK33 kinase; Q9BYT3; ADP-Glo luminescence, MBP substrate; inhibition, % at 12.5 µM; 0.44% of 27,000 active; in the data active = inhibition above about 20%; inconclusive = no clear call, values can overlap the other calls
Target sequence (Q9BYT3 whole entry, looked up): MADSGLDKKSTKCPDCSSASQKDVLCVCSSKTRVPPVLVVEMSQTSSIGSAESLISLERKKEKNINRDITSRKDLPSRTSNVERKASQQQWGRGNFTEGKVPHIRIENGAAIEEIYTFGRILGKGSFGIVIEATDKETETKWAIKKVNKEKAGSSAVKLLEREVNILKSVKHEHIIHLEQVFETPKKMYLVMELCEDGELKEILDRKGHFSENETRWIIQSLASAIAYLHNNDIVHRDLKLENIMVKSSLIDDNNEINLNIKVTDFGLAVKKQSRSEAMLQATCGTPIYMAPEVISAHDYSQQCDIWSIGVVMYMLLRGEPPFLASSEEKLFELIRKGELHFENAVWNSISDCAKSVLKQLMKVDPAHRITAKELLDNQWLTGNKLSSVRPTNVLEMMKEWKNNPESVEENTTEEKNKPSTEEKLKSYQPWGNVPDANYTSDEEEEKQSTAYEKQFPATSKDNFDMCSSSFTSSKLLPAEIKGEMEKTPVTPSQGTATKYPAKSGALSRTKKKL
p53 PUMA act – restores mutant p53 pathway signaling in SW480 cells; AID 624151; activation, % at 9.98 µM; SW480 PUMA-promoter luciferase, p53 mutant reactivation; 1.5% of 28,000 active; in the data active = activation above about 52%; inconclusive = no clear call, values can overlap the other calls
ID4 SMM – binders of human ID4 protein; P47928; small molecule microarray, Flag-ID4 binding, fluorescence F/B; calls only; 1.2% of 31,000 active; call rule not given here;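 note: a binder raises fluorescence above local background on the spot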
Numbers stand for hits; 0 = inactive; ? = inconclusive; - = not tested or not shown; + = active, no number. The list is not random: actives were taken first. Their share in the collection is about 2%.

SMILES	STK33 inh	p53 PUMA act	ID4 SMM
C[C@H]1CN([C@@H](C)CO)C(=O)c2cccc(N(C)C)c2O[C@@H]1CN(C)S(=O)(=O)c1ccc(Cl)cc1	-	0	+
C[C@@H]1CN([C@H](C)CO)C(=O)c2cccc(NC(=O)Nc3ccc4c(c3)OCO4)c2O[C@H]1CN(C)C	-	60.0	0
CC(=O)OC[C@H]1O[C@@H](Oc2ccccc2COC(=O)C2(O)C=CCCC2=O)[C@H](OC(C)=O)[C@@H](O)[C@@H]1O (stereo partly specified)	0	-	-
CC(C)OC(=O)c1cc(N)c2c(-c3ccc(F)cc3)c(-c3cccs3)sc2n1	0	-	-
COC(=O)c1ccc(NC(=O)CN(c2ccc(I)cc2)S(C)(=O)=O)cc1	0	0	0
O=CN/C=C\c1ccc(O)cc1	0	-	-
CC(=O)OC[C@]12[C@H](OC(C)=O)[C@H](OC(=O)c3ccccc3)[C@@H]3[C@@H](OC(C)=O)[C@]1(OC3(C)C)[C@H](C)C[C@H](OC(C)=O)[C@@H]2OC(C)=O	0	-	-
COc1ccccc1C1=NOC(Cn2c(NCc3ccccc3)nc3c2c(=O)n(C)c(=O)n3C)C1 (stereo unspecified)	0	0	+
O=C(NCCN1CCOCC1)c1cc2cc(Br)ccc2oc1=O	0	0	0
CCc1nc(SCC(=O)Nc2cccc(Cl)c2)n[nH]1	0	0	0
Cc1cccc(OCC(=O)Nc2cccc(-c3nnc(-c4ccco4)o3)c2)c1C	0	?	0
O=C(CCc1ccc(O)cc1)CC(CCc1ccc(O)cc1)O[C@@H]1O[C@H](CO)[C@@H](O)[C@H](O)[C@H]1O (stereo partly specified)	0	-	0
C=C1C2CCC3[C@]4(C)CCC[C@@](C)(C(=O)O)C4CC[C@]3(C2)[C@H]1OC(C)=O (stereo partly specified)	0	0	0
Cc1cccc(OCC(=O)Nc2cccc(-c3nnc(-c4ccccc4)o3)c2)c1C	0	67.7	0
CC(=O)n1nc(-c2ccc(Cl)cc2)nc1NCc1ccco1	0	148.4	0
Nc1cccc(-c2cc3c(Oc4cccc(O)c4)ncnc3[nH]2)c1	69.3	0	-
O=C(CSc1ncnc2sc3c(c12)CCCC3)N1CCc2ccccc21	0	0	0
CCN(CC)CCCC(C)Nc1c2ccc(Cl)cc2nc2ccc(OC)cc12 (stereo unspecified)	32.8	0	-
Cc1ccc(C)c(C(Nc2ccccn2)c2cc(Cl)c3cccnc3c2O)c1 (stereo unspecified)	0	0	0
COc1ccc(CN(C)C[C@H]2Oc3c(NC(=O)Nc4ccc5c(c4)OCO5)cccc3C(=O)N([C@H](C)CO)C[C@@H]2C)cc1	-	61.5	0
O=C(c1cccs1)n1nc(-c2ccc(Cl)cc2)nc1NCc1ccco1	0	101.8	0
Cc1nnc(SCc2nc(-c3ccc(Br)cc3)no2)n1-c1ccccc1	0	0	0
Cn1c(NCc2ccco2)nc2c1c(=O)n(Cc1ccc(Cl)cc1)c(=O)n2C	0	0	0
NC(=O)CN1CCN(CCN2C(=O)c3cccc4cccc(c34)C2=O)CC1	0	74.5	+
COc1ccc(CN(C)C[C@@H]2Oc3c(NC(=O)Nc4ccc5c(c4)OCO5)cccc3C(=O)N([C@@H](C)CO)C[C@H]2C)cc1	-	0	0
SMILES	STK33 inh	p53 PUMA act	ID4 SMM
Cn1c(=O)c2c(nc(NCCO)n2CCc2ccccc2)n(C)c1=O	0	0	0
O=C(O)CCCC(=O)Nc1ccc(Cl)c(Cl)c1	0	0	0
COc1ccccc1CC(=O)Nc1ccc(-c2noc(-c3ccc(Cl)cc3)n2)cc1	0	0	0
CCOc1ccc(NC(=O)CCNC(=O)c2cn(-c3cccc(OC)c3)c(=O)c3ccccc23)cc1	0	-	-
CS(=O)(=O)N(CC(=O)Nc1ccc(F)c(F)c1)c1ccc(Cl)c(C(F)(F)F)c1	0	0	0
COCCOC(=O)N1C(=O)[C@@]2(c3cc(C#CCC(C(=O)OC)C(=O)OC)ccc31)[C@H](C(=O)N1CCc3cc(OC)c(OC)cc3C1)[C@H]1C(=O)O[C@H](c3ccccc3)[C@H](c3ccccc3)N1[C@@H]2c1ccccc1OCCO	0	-	0
CC(=O)Nc1ccc(NC(=O)COc2ccccc2C(=O)Nc2cccc(C)c2C)cc1	0	0	+
COc1ccc(CN2C(=O)c3cccc4cccc(c34)C2=O)cc1S(=O)(=O)N1CCCCC1	0	-	-
COc1cccc(C(=O)COc2ccc(NC(=O)c3ccccc3C)cc2)c1	0	0	0
CC1(C)Cc2c(sc3c2c2ncnn2c2nnc(SCC(=O)NCc4ccccc4)n32)CO1	0	0	0
COCCNC(=O)c1ccccc1-c1nc(-c2ccc(Cl)cc2)no1	0	59.2	0
Cc1cc(Cl)ccc1OCC(=O)Nc1cccc(NC(=O)c2ccccc2C)c1	0	57.2	0
CC(C)(C)C(=O)CSc1ncnc2sc3c(c12)CCCC3	0	71	0
CC(C)n1cnc2c(Nc3cccc(Cl)c3)nc(NCCO)nc21	89.7	0	-
C[C@@H]1CN([C@@H](C)CO)C(=O)c2cccc(N(C)C)c2O[C@H]1CN(C)S(=O)(=O)c1ccc(Cl)cc1	-	0	0
CC(C)(Oc1ccc(Cl)cc1)C(=O)NCc1ccco1	0	0	0
O=c1c2ccccc2nnn1CN1CCCCC1	0	-	-
O=C1c2ccccc2C(=O)N1CCN1CCCCC1	0	-	-
Clc1ccc(Sc2cn[nH]c2-c2ccc3c(c2)OCCO3)cc1	0	-	-
COc1cc(Cc2nnc(C(=O)NC(C)C)o2)cc(OC)c1OC	-	0	0
Cc1ccccc1C(=O)Nc1ccc(OCC(=O)O)cc1	0	0	+
C/C=C/C(O)C(C)CC(C)C(OC(=O)CCC(=O)O)C(C)/C=C/C=C/C=C(\C)C(=O)O (stereo unspecified)	0	-	-
Cc1ccc(OCC(=O)Nc2cccc(-c3nc4ccccc4[nH]3)c2)cc1	0	0	0
Cc1ccc(-c2cc(C(=O)NCc3cccnc3)no2)cc1	0	91.3	0
COc1ccc(S(=O)(=O)N(C)CC(=O)Nc2ccccc2Br)cc1C	0	0	0
SMILES	STK33 inh	p53 PUMA act	ID4 SMM
Cc1ccc(OCC(=O)Nc2cccc(-c3nnc(-c4ccccc4)o3)c2)cc1	0	118.8	0
CC(C)(C)c1cc(C(C)(C)C)n(-c2ccc(-n3cccc3)cc2)n1	-	0	0
O=C(NCC[C@@H](CNC(=O)c1cccc(O)c1O)NC(=O)c1cccc(O)c1O)c1cccc(O)c1O	0	-	-
COc1ccc(C(=O)n2nc(-c3ccc(Cl)cc3)nc2NCc2ccco2)cc1	0	117.9	0
Cc1cc(Cl)ccc1OCC(=O)Nc1cccc(NC(=O)c2ccccc2Cl)c1	0	0	0
CC(=O)c1ccc(OC(=O)CCCN2C(=O)c3ccccc3C2=O)cc1	0	0	0
Cc1cccc(NC(=O)c2ccccc2OCC(=O)Nc2cccc([N+](=O)[O-])c2)c1C	0	0	0
CN(C)CCCC[C@@H]1NC(=O)[C@H]2C[C@@H](C(=O)NCCCCCN)[C@@H](c3cccc(OCCO)c3)N2C1=O	0	-	-
C[C@H](CO)N1C[C@H](C)[C@H](CN(C)C(=O)Nc2ccc3c(c2)OCO3)Oc2c(NC(=O)Nc3ccc4c(c3)OCO4)cccc2C1=O	-	0	-
COc1ccc2nc(Nc3nc(C)c(CCC(C)C)c(=O)[nH]3)nc(C)c2c1	0	0	0
Cc1ccc(C(=O)c2oc3ccccc3c2NC(=O)c2cc3ccccc3oc2=O)cc1F	0	0	0
CC1CC2OC(C)(C)OC2C(OC(=O)c2ccccc2)O1 (stereo unspecified)	0	-	-
Cc1ccc(N(C(C)C(N)=O)S(C)(=O)=O)cc1C (stereo unspecified)	0	0	0

Screens as filed in PubChem BioAssay.
